Experimental findings from PubChem BioAssay (NCI) are described below.

About 83,000 compounds went through this panel and 20% of them were active in at least one assay; those are over-represented in the sample as a whole.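 Treatment: one concentration, 48 hours, 96-well format. Scoring: percent growth, with anything below 10 considered active.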 A number with no mark means an inactive call. Active and inactive are the calls of the source.

What all share (assay): NCI-60 one-dose screen, 48 h (100 = growth as untreated, 0 = no growth, -100 = all killed)
Settings in all cases: 10 µM unless noted

Experiment [1] has as its system T-47D breast.
Experiment [2] deals with BT-549 breast.
Experiment [3] deals with MDA-MB-435 melanoma.
For experiment [4], the system named is SW-620 colon.
Experiment [5] deals with MCF7 breast.
The test system of experiment [6] is HCT-116 colon.
Experiment [7] deals with HCC-2998 colon.
Experiment [8] deals with KM12 colon.

For the compound `COc1cc(-c2cncn2-c2ccc(-c3nc4ccc(F)cc4s3)cc2)ccc1F`, the growth is 76.3% in experiment [1]; 85.3% in experiment [2]; 87.4% in experiment [3]; 54.3% in experiment [4]; 64.3% in experiment [5]; 37.7% in experiment [6]. Moreover, the growth in experiment [7] is 80.2%; in experiment [8] it was 81.7%.

For the compound `Cc1nc2sc(C(=O)Nc3cccc(Br)c3)c(N)c2cc1C(O)c1ccccc1` (stereo not given), the growth was 43.2% in experiment [1]; 53.7% in experiment [2]; 4.05% (active) in experiment [3]; 31% in experiment [4]; 21.9% in experiment [5]; 16.2% in experiment [6]. The figures for the growth in experiment [7] and in experiment [8] were 18.2% and 22.8%, respectively.

With `O=C(COc1ccc(-c2nc3cc(Cl)c(Cl)cc3[nH]2)cc1)N=Nc1c(O)[nH]c2ccc(Cl)cc12`, the growth is 56.8% in experiment [1]; 76.7% in experiment [2]; 83.5% in experiment [3]; 56.1% in experiment [4]; 25.6% in experiment [5]; 54.4% in experiment [6]. For the same compound, the growth in experiment [7] was 95.1%; in experiment [8], 64.5%.

Turning to `Clc1cc(Cl)c(Cl)c(-c2nnc(SCc3ccncc3Br)o2)c1`, the growth is 96.1% in experiment [1]; 99% in experiment [2]; 98.4% in experiment [3]; 96.5% in experiment [4]; 91.8% in experiment [5]; 88.8% in experiment [6]. In addition, the values for the growth in experiment [7] and in experiment [8] were 58.6% and 96.2%, respectively.

Regarding `Oc1c(I)cc(I)cc1CNCc1ccccn1`, the growth in experiment [1] is 14.8%; in experiment [2], 36.7%; in experiment [3], 46.8%; in experiment [4] it was 33.2%; in experiment [5] it was 28.7%; in experiment [6], 26.4%. The figures for the growth in experiment [7] and in experiment [8] were 49.3% and 41.1%, respectively.

Turning to `COc1cc2c(cc1OCCCN1CCN(CCCOc3cc4c(cc3OC)C(=O)N3CCC[C@H]3C=N4)CC1)C=CC(C)(C)O2`, the growth in experiment [1] is -55.2% (active); in experiment [2], -100% (active); in experiment [3], -72.9% (active); in experiment [4] it was -100% (active); in experiment [5], -100% (active); in experiment [6], -96% (active). Moreover, the growth is -82.1% (active) in experiment [7] and -82% (active) in experiment [8].

As for `Cc1ccccc1/C=C/C(=O)c1cccc(OCCCCOc2cccc(C(=O)/C=C/c3ccccc3C)c2)c1`, the growth in experiment [1] was 91.4%; in experiment [2], 111%; in experiment [3], 95%; in experiment [4], 94.6%; in experiment [5], 41.5%; in experiment [6] it was 41.6%. The growth in experiment [7] is 93.4%; in experiment [8], 96.7%.

Consider `O=C(Nc1ccccc1)Nc1ncnc2c1ncn2-c1ccc(Cl)cc1`, for which the growth in experiment [1] was 63.8%; in experiment [2] it was 102%; in experiment [3] it was 92.1%; in experiment [4], 97.7%; in experiment [5], 82.5%; in experiment [6], 36.6%. For the same compound, the values for the growth in experiment [7] and in experiment [8] were 105% and 87.1%, respectively.

On to `CCC(C)N(CCNc1cc(OC)cc2cccnc12)CC(C)C` (stereo not given), for which the growth was 6.53% (active) in experiment [1]; 106% in experiment [2]; 109% in experiment [3]; 85.5% in experiment [4]; 12.6% in experiment [5]; 66.9% in experiment [6]. For the same compound, the growth in experiment [7] was 96%; in experiment [8], 97.5%.

As to `COc1ccc(C/C(C)=C(\c2ccc(Cl)cc2)c2ccc(OCCN3CCCCC3)cc2)cc1`, the growth was 75.1% in experiment [1]; 96.7% in experiment [2]; 102% in experiment [3]; 88.4% in experiment [4]; 81.7% in experiment [5]; 100% in experiment [6]. Also, the figures for the growth in experiment [7] and in experiment [8] were 98.5% and 104%, respectively.

For `O=C(CSc1nc2sc3c(c2c(=O)n1-c1ccccc1)CCCCC3)N/N=C/c1cccc([N+](=O)[O-])c1`, the growth is 64.1% in experiment [1]; 38.1% in experiment [2]; 72.9% in experiment [3]; 52.4% in experiment [4]; 45.9% in experiment [5]; 4.84% (active) in experiment [6]. The growth in experiment [7] was 98%; in experiment [8], 47.6%.

Take `O=S(=O)(Nc1ccc(Cl)c(C(F)(F)F)c1)c1ccc(-c2cnc(C3CC3)o2)cc1`: the growth is 12.8% in experiment [1]; 23.7% in experiment [2]; 2.82% (active) in experiment [3]; 22.4% in experiment [4]; 15.4% in experiment [5]; 10.1% in experiment [6]. The growth was 25.1% in experiment [7] and 8.14% (active) in experiment [8].

For `COc1cc(/C=C/C(=O)c2ccc(F)cc2)ccc1OCCCCOc1ccc(/C=C/C(=O)c2c(C)nc3ccccc3c2C)cc1OC`, the growth is 92.7% in experiment [1]; 154% in experiment [2]; 94.4% in experiment [3]; 102% in experiment [4]; 80.1% in experiment [5]; 90.8% in experiment [6]. In addition, the growth is 100% in experiment [7] and 111% in experiment [8].

On to `Cc1ccc(NC(=O)c2sc3nc(C)c(Br)c(C)c3c2N)cc1`, for which the growth was 61.9% in experiment [1]; 79.7% in experiment [2]; 81.8% in experiment [3]; 78.3% in experiment [4]; 59.1% in experiment [5]; 72.6% in experiment [6]. In addition, the growth in experiment [7] was 92.1%; in experiment [8], 74.8%.

Take `COc1ccc(/C=C/C(=O)c2cccc(OCCCCOc3cccc(C(=O)/C=C/c4ccc(OC)c(OC)c4)c3)c2)cc1OC`: the growth in experiment [1] was 43.3%; in experiment [2], 60.7%; in experiment [3] it was 75.5%; in experiment [4] it was 89.5%; in experiment [5], 44.3%; in experiment [6] it was 58.6%. In addition, the figures for the growth in experiment [7] and in experiment [8] were 116% and 79.1%, respectively.

Regarding `CC(C)C1=NOC(=O)C1=Cc1cn(-c2ccccc2)nc1-c1ccc(F)cc1`, the growth in experiment [1] is 76.9%; in experiment [2] it was 121%; in experiment [3] it was 77.4%; in experiment [4] it was 61.2%; in experiment [5], 50.8%; in experiment [6] it was 32.4%. Besides, the values for the growth in experiment [7] and in experiment [8] were 79.8% and 69.7%, respectively.

As for `C#CCOc1ccc2ncnc(Nc3ccc(NC(=O)C=C)cc3)c2c1`, the growth in experiment [1] was 4.07% (active); in experiment [2] it was -28.7% (active); in experiment [3], -18.9% (active); in experiment [4] it was -45.8% (active); in experiment [5], -10.4% (active); in experiment [6], -79.9% (active). Besides, the growth was 82.2% in experiment [7] and 8.91% (active) in experiment [8].

Regarding `Nc1n[nH]c2cccc(C#Cc3cccc(NC(=O)c4cc(F)cc(C(F)(F)F)c4)c3)c12`, the growth was 67.3% in experiment [1]; 79.6% in experiment [2]; 71.2% in experiment [3]; 62.5% in experiment [4]; 68.4% in experiment [5]; 29.9% in experiment [6]. Further, the growth in experiment [7] was 70.8%; in experiment [8], 83.3%.

Consider `c1csc(-c2ccc(CNc3c4ccccc4nc4ccccc34)cc2)c1`, for which the growth in experiment [1] was 71.9%; in experiment [2], 33.7%; in experiment [3] it was -83.4% (active); in experiment [4], -72.2% (active); in experiment [5], -63% (active); in experiment [6], -82.6% (active). Moreover, the growth in experiment [7] was -87.2% (active); in experiment [8], 26.3%.

As to `CCn1c(SCC(=O)N/N=C(\C)c2ccc(Cl)cc2)nc2c1c(=O)n(C)c(=O)n2C`, the growth was 98.3% in experiment [1]; 99% in experiment [2]; 100% in experiment [3]; 95.1% in experiment [4]; 95.8% in experiment [5]; 102% in experiment [6]. In addition, the values for the growth in experiment [7] and in experiment [8] were 102% and 101%, respectively.

Regarding `COC(=O)[C@]1(C)CCC[C@]2(C)[C@H]3C[C@H]4C(C(C)C)=C[C@]3(CC[C@H]21)[C@@H]1C(=O)CC[C@H](OCCC#N)[C@@H]14`, the growth in experiment [1] is 66.4%; in experiment [2] it was 87.5%; in experiment [3] it was 84.9%; in experiment [4], 86.4%; in experiment [5] it was 59.5%; in experiment [6] it was 77.6%. The growth in experiment [7] is 96.4%; in experiment [8], 82%.

As to `CC(C)c1ccc(Cc2cnc(NC(=O)c3cc(Br)cs3)s2)cc1`, the growth was 30.3% in experiment [1]; 42.8% in experiment [2]; -66.9% (active) in experiment [3]; 28.3% in experiment [4]; 11.7% in experiment [5]; 26.1% in experiment [6]. Further, the growth in experiment [7] is 64%; in experiment [8] it was 20.7%.

In the case of `C#CCOc1cccc(Nc2ncnc3cc(NC(=O)C=C)ccc23)c1`, the growth in experiment [1] was 8.13% (active); in experiment [2], 7.82% (active); in experiment [3], -1.49% (active); in experiment [4], 12.1%; in experiment [5], 20.4%; in experiment [6], 2.37% (active). The growth was 60.7% in experiment [7] and 24.6% in experiment [8].

With `Nc1nc(-c2ccc(Cl)cc2)nc2c1sc(=S)n2-c1ccccc1`, the growth in experiment [1] was 14.8%; in experiment [2], 54.9%; in experiment [3], 57.4%; in experiment [4] it was 55.3%; in experiment [5], 57.6%; in experiment [6] it was 20.1%. Further, the growth in experiment [7] is 72.3%; in experiment [8], 36%.

Regarding `N#Cc1c(-c2ccccc2)cc(-c2ccc(Nc3nc(Nc4ccc(Cl)cc4)nc(Nc4ccc(Cl)cc4)n3)cc2)nc1N`, the growth in experiment [1] is -39.5% (active); in experiment [2] it was -68.1% (active); in experiment [3], -34.4% (active); in experiment [4], -39.2% (active); in experiment [5] it was 22%; in experiment [6], 4.99% (active). In addition, the growth in experiment [7] was -14.3% (active); in experiment [8], 50.1%.

Consider `CC(C)Cn1cnc2c(=O)[nH]c(N)nc21`, for which the growth in experiment [1] was 85.3%; in experiment [2], 98.5%; in experiment [3], 109%; in experiment [4], 106%; in experiment [5], 86.7%; in experiment [6], 101%. For the same compound, the growth was 104% in experiment [7] and 106% in experiment [8].

Regarding `C=CCSc1nnc(NC(=O)CCl)s1`, the growth in experiment [1] is 90.3%; in experiment [2] it was 79%; in experiment [3] it was 90.8%; in experiment [4], 105%; in experiment [5] it was 90.1%; in experiment [6], 86.3%. For the same compound, the growth in experiment [7] is 130%; in experiment [8], 95.3%.

For the compound `CCC(=O)Oc1ccc(-c2ccccc2)cc1Br`, the growth in experiment [1] is 101%; in experiment [2], 109%; in experiment [3], 109%; in experiment [4] it was 99.1%; in experiment [5], 93.6%; in experiment [6], 104%. In addition, the growth is 112% in experiment [7] and 111% in experiment [8].

As to `COC(=O)c1c(C)c2n(c1C)C(=O)C(c1ccccc1)=C2`, the growth in experiment [1] is 37.1%; in experiment [2], 51.2%; in experiment [3], 78.1%; in experiment [4] it was 93%; in experiment [5], 39%; in experiment [6], 74.2%. Further, the values for the growth in experiment [7] and in experiment [8] were 75.1% and 78.2%, respectively.

Regarding `Cc1ccc2c(n1)C(=O)C(Br)=C(CC(C)C)C2=O`, the growth in experiment [1] is 82%; in experiment [2], 99.4%; in experiment [3], 104%; in experiment [4], 64%; in experiment [5] it was 93.2%; in experiment [6], 61.6%. Besides, the growth in experiment [7] is 105%; in experiment [8] it was 99.3%.
